Measurements as given in PubChem BioAssay (EPA / NIEHS).
Records with an inconclusive call do not appear. Calls of active or inactive are those of the source. Rule for the calls: active = hit-call score of the fitted dose curve at least 0.9, where 1 is the maximum; inconclusive = response in the unintended direction; inactive = score below 0.9.

Molecular target: Agonist Androgen Response Element (ARE), AR (gene 367) (UniProt P10275)
Assay: OT_AR_ARELUC_AG_1440: Odyssey Thera (OT) 24-hour CHO-K1 Luciferase Assay for Agonist Androgen Response Element (ARE) (AID 2283379)
How it was run: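 Gain-of-signal reporter endpoint: cells (CHO-K1, hamster) are treated 24 h, luciferin/ATP reagent added, and luminescence compared with DMSO baseline.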

Agonist Androgen Response Element (ARE), AR (gene 367), sequence (P10275 whole entry, looked up): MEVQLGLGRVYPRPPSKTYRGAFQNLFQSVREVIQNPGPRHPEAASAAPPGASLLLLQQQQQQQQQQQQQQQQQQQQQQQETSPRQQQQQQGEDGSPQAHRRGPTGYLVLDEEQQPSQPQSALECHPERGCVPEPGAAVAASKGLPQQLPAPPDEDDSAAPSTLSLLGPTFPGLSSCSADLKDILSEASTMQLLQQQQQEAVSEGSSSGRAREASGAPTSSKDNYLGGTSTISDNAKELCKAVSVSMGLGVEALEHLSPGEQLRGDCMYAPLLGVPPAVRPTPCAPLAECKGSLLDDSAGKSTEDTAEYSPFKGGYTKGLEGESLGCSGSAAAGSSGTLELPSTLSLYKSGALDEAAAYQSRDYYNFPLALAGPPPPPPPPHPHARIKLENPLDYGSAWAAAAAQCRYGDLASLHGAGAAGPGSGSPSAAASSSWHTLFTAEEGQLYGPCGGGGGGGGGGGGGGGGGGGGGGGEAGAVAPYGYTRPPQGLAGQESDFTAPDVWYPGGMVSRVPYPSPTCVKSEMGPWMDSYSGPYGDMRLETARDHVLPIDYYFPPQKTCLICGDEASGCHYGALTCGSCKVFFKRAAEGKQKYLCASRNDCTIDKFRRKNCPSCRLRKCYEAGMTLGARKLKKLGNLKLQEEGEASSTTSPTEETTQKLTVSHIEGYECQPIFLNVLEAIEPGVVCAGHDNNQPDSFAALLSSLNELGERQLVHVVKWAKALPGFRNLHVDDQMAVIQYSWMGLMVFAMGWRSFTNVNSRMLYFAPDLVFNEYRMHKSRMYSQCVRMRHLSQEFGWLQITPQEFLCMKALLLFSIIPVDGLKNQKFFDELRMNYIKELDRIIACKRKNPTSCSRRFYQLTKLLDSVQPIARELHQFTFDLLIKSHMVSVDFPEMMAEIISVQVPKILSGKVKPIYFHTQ

outcome, inactive:
CCN(Cc1cccnc1)C(=O)c1cccc(Cl)c1[C@]1(C)C(=O)N(Cc2ccc(OC)cc2OC)c2ccc(Cl)cc21
OCCO
CCCC(=O)OCCC(C)C
O=c1c(-c2ccc(O)cc2)coc2cc(O)cc(O)c12
O=C(O)Cn1c(=O)n(Cc2ccc(Br)cc2F)c(=O)c2ccc(Cl)cc21
Cc1ccc(C(C)C)cc1

Molecular target: Estrogen receptor beta (Homo sapiens) (UniProt Q92731)
Sequence (Q92731 whole entry, looked up): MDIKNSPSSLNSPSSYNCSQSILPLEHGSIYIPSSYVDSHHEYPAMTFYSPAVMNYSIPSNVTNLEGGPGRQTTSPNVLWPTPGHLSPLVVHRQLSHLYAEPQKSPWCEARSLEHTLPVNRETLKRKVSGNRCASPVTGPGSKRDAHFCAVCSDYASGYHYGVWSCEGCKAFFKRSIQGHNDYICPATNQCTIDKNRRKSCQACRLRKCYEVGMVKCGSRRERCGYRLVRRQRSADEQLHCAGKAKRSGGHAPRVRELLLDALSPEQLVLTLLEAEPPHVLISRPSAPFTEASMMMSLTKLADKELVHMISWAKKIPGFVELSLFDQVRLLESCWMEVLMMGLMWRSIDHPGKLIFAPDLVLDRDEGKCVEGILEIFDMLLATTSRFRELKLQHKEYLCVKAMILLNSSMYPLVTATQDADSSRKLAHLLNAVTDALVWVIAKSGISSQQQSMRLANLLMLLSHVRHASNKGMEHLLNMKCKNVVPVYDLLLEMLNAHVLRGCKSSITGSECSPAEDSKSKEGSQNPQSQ
Assay: OT_ER_ERbERb_1440: Odyssey Thera (OT) 24-hour HEK293T Protein-Complementation Assay for Estrogen Receptor-beta/-beta Homodimer (AID 2283380);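 note: scored as signal increase over DMSO baseline for both agonists and antagonists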
How it was run: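 HEK293T cells stably expressing ER beta LBD (aa 310-547) homodimer fragment-complementation reporter, dosed 24 h. Cells formaldehyde-fixed, Draq5-stained; gain in nuclear (agonist) or nuclear plus cytoplasmic (antagonist) fluorescence versus DMSO read by laser scanning cytometry.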

outcome, inactive:
CCN(Cc1cccnc1)C(=O)c1cccc(Cl)c1[C@]1(C)C(=O)N(Cc2ccc(OC)cc2OC)c2ccc(Cl)cc21
CC1=CC(=O)/C(=C(/C)O)C(=O)O1
CCCCCCCC[Si](OCC)(OCC)OCC
CCCCCCCCCCCCO
CC[C@@H]1C[C@H](N(Cc2cc(C(F)(F)F)cc(C(F)(F)F)c2)C(C)=O)c2cc(C(F)(F)F)ccc2N1C(=O)OC(C)C
NC(=O)c1nc(-c2cccc(-c3cc(F)ccc3OCC(F)(F)C(F)(F)F)c2)n[nH]1
O=c1ccc2ccccc2o1
Cc1cc2c(cc1C(F)(F)F)N(C(=O)Nc1ccc(Oc3cccnc3C)nc1)CC2
Cc1ccc2oc(CN(Cc3ccccc3)C(=O)Nc3c(F)cc(F)cc3F)c(-c3ccc(Cl)cc3)c2c1
CCN(Cc1cccc(S(=O)(=O)O)c1)c1ccc(C(=C2C=CC(=[N+](CC)Cc3cccc(S(=O)(=O)O)c3)C=C2)c2ccccc2S(=O)(=O)[O-])cc1
OC12N=C(c3ccccc3)SC1Cc1cc(Cl)ccc12 (configuration not stated)
CCCCOC(=O)CC(CC(=O)OCCCC)(OC(C)=O)C(=O)OCCCC
CC1(C)NC(=O)N(c2ccc([N+](=O)[O-])c(C(F)(F)F)c2)C1=O
c1ccc2n[nH]nc2c1
Cc1c2ccccc2c(C)c2c1ccc1ccccc12
CC(C)(O)c1ccc(CNC(=O)c2cccnc2Oc2ccc3nonc3c2)cc1
O=C(O)Cn1c(=O)n(Cc2ccc(Br)cc2F)c(=O)c2ccc(Cl)cc21
CC[C@H](NC(=O)c1cc(F)ccc1NS(=O)(=O)c1cccc2cccnc12)c1ccccc1
CCO[Si](CCCNC(N)=O)(OCC)OCC
O=C(O)Cc1cc(I)c(Oc2ccc(O)c(I)c2)c(I)c1
O=C(O)c1ccccc1-n1cc(C(=O)O)c(=O)c2cc(Nc3c(F)cc(F)cc3Cl)c(Cl)cc21
CO[C@H]1/C=C/O[C@@]2(C)Oc3c(C)c(O)c4c(O)c(c(/C=N/N5CCN(C)CC5)c(O)c4c3C2=O)NC(=O)/C(C)=C\C=C\[C@H](C)[C@H](O)[C@@H](C)[C@@H](O)[C@@H](C)[C@H](OC(C)=O)[C@@H]1C
O=C1CCC(C2CCCCC2)CC1
CC(C)(C)c1csc(-c2cc3cc(OCc4ccccc4CC(=O)O)ccc3o2)n1
O=C1O[C@H]([C@@H](O)CO)C(O)=C1O
CN1C(=O)CC[C@H]1c1cccnc1
